Compound activity from PubChem.
This is a sample that favours compounds with a hit; in the whole collection about 3% have one here.
PAFAH1B2 inh: PAFAH1B2 enzyme inhibitors, primary screen, biochemical, fluorescence polarization, human | Platelet-activating factor acetylhydrolase IB subunit alpha2 (Homo sapiens), P68402 | recombinant PAFAH1B2, FP-rhodamine activity probe | inhibition, % at 3.39 µM | actives 1.2% (n = 340,000) | AID 492953, 2010;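 active means inhibition above the mean of all tested compounds plus 3 SD, cut at about 24% in these data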;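 further: 0% = enzyme with DMSO and 100% = wells lacking PAFAH1B2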
Fh CTSL1 inh: Fasciola hepatica cathepsin L1 inhibitors, primary screen, counter-screen for PFM18AAP inhibitor project, biochemical, QFRET, fluorogenic peptide substrate; AID 1906, 2009; actives 0.49% (n = 300,000); recombinant F. hepatica cathepsin L1, Z-Leu-Arg-MCA fluorescence; inhibition, % at 5.96 µM;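 active means inhibition above the mean of all tested compounds plus 3 SD, set per screening campaign, cut at about 17% in these data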;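 further: 0% = plate median of test compound wells and 100% = 1 µM Z-Phe-Ala-diazomethylketone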
PAFAH2 FP inh: PAFAH2 enzyme inhibitors, primary screen, biochemical, fluorescence polarization, human. Platelet-activating factor acetylhydrolase 2, cytoplasmic (Homo sapiens), Q99487. recombinant PAFAH2, FP-rhodamine activity probe. inhibition, % at 3.39 µM. actives 0.99% (n = 340,000);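 active means inhibition above the mean over all tested compounds plus 3 SD, cut at about 30% in these data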;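 further: inhibitors block probe labeling of enzyme so polarization drops; 0% = enzyme with DMSO and 100% = wells lacking PAFAH2 protein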
pPAFAH inh: pPAFAH enzyme inhibitors, primary screen, biochemical, fluorescence polarization, human. Platelet-activating factor acetylhydrolase (Homo sapiens), Q13093. recombinant pPAFAH, FP-rhodamine probe fluorescence polarization. inhibition, % at 3.39 µM. actives 1.5% (n = 330,000). AID 463082, 2010;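 active means inhibition above the mean inhibition across the screen plus 3 SD, cut at about 25% in these data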;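 further: inhibitors block binding of the rhodamine activity-based probe so polarization drops; 0% = enzyme with DMSO and 100% = wells lacking pPAFAH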
Target sequence (Q13093 whole entry, looked up): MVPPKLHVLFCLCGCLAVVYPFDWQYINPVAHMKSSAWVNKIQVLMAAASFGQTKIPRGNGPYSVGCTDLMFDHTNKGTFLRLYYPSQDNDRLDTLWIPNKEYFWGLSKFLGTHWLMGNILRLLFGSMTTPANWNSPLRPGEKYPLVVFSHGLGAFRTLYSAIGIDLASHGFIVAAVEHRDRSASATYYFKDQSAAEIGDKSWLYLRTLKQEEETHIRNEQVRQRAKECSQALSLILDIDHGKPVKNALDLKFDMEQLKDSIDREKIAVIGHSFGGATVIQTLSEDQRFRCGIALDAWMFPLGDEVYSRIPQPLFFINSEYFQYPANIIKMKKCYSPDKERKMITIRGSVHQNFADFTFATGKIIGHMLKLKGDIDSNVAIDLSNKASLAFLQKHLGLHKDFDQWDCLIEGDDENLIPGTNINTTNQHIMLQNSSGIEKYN
PP5 primary: PP5 phosphatase inhibitors, primary screen, biochemical, fluorescence | purified PP5c, OMFP substrate fluorescence | inhibition, % at 6.7 µM | Serine/threonine-protein phosphatase 5 (Homo sapiens), P53041 | AID 1987, 2009 | actives 0.18% (n = 320,000);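 active means inhibition above the campaign's mean inhibition across all tested compounds plus 3 SD, cut at about 9.5% in these data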;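 further: 0% = DMSO only and 100% = 100 µM cantharidin control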
PAFAH1B3 FP inh: PAFAH1B3 enzyme inhibitors, primary screen, biochemical, fluorescence polarization, human; AID 492972, 2010; inhibition, % at 3.39 µM; recombinant PAFAH1B3, FP-rhodamine probe; Platelet-activating factor acetylhydrolase IB subunit alpha1 (Homo sapiens), Q15102; actives 0.28% (n = 340,000);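 active means inhibition above the screen-wide average of all tested compounds plus 3 SD, cut at about 25% in these data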;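 further: 0% = enzyme with DMSO only and 100% = wells lacking PAFAH1B3 protein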
pPAFAH confirm: pPAFAH (PLA2G7) enzyme inhibitors, confirmation, biochemical, fluorescence polarization, human | shares compounds with pPAFAH inh | recombinant pPAFAH, FP-Rh probe fluorescence polarization | actives 72% (n = 2,300) | inhibition, % at 3.39 µM;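 active means mean inhibition of the triplicate above the hit cutoff set for the earlier primary screen, cut at about 25% in these data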;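 further: 0% = enzyme with DMSO and 100% = wells lacking pPAFAH enzyme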
Numbers without * were called inactive.

Screening O=C(NCCC1=CCCCC1)C(=O)NCc1ccccc1Cl returned PAFAH1B2 inh 2.9, Fh CTSL1 inh 7.9, PAFAH2 FP inh -0.9, pPAFAH inh -1.8, PP5 primary 2.5 and PAFAH1B3 FP inh 2.4.
Screening Cc1cc(C)c2nc(NNC(=O)c3ccc(S(=O)(=O)N4CCc5ccccc5C4)cc3)sc2c1 returned PAFAH1B2 inh 9.5, Fh CTSL1 inh 0.5, PAFAH2 FP inh -3.0, pPAFAH inh 11.6, PP5 primary 1.1 and PAFAH1B3 FP inh 9.1.
Cc1occc1-c1nnc(SCC(=O)N2CCCC(C)C2)o1 (configuration not stated) was read as PAFAH1B2 inh 4.0, PAFAH2 FP inh 1.0, pPAFAH inh 6.1, PP5 primary 1.5 and PAFAH1B3 FP inh 5.8.
`COc1ccc(CC(=O)Nc2ccc(S(=O)(=O)N3CCN(C)CC3)cc2)cc1` gave PAFAH1B2 inh 3.1, PAFAH2 FP inh 5.2, pPAFAH inh -1.3, PP5 primary -1.7 and PAFAH1B3 FP inh 10.4.
`N=C1C(c2ccccc2)=C(O)CN1c1cccc(S(=O)(=O)N2CCOCC2)c1` gave PAFAH1B2 inh -1.0, Fh CTSL1 inh -3.9, PAFAH2 FP inh -1.9, pPAFAH inh 43.6*, PP5 primary -0.3, PAFAH1B3 FP inh 7.1 and pPAFAH confirm 2.0.
`COCCCNc1c2c3c(cccc3[nH]c1=O)C(=O)c1ccccc1-2` gave PAFAH1B2 inh 109.1*, Fh CTSL1 inh 5.8, PAFAH2 FP inh 135.7*, pPAFAH inh 106.0*, PP5 primary -76.5, PAFAH1B3 FP inh 133.8* and pPAFAH confirm 84.2*.
O=C(NCCc1ccccc1)c1ccc2c(=O)[nH]c3c(C(=O)NCC4CCCO4)sc(=S)n3c2c1 (configuration not stated) was read as PAFAH1B2 inh 49.6*, Fh CTSL1 inh 4.5, PAFAH2 FP inh 21.7, pPAFAH inh 70.7*, PP5 primary 1.0, PAFAH1B3 FP inh 30.2* and pPAFAH confirm 83.9*.
C=C1c2cccc(O)c2C(=O)C2C(=O)[C@]3(O)C(=O)C(C(N)=O)C(=O)[C@@H](N(C)C)[C@@H]3[C@@H](O)[C@H]12 (some centres not stated) was read as PAFAH1B2 inh 33.0*, PAFAH2 FP inh 52.1*, pPAFAH inh 92.3*, PAFAH1B3 FP inh 45.2* and pPAFAH confirm 8.5.
For CC(OC(=O)c1ccc(Cl)cc1)C(=O)NCc1ccc2c(c1)OCO2 (configuration not stated) the results were PAFAH1B2 inh 4.8, PAFAH2 FP inh 6.9, pPAFAH inh 53.7*, PP5 primary -1.2, PAFAH1B3 FP inh 7.4 and pPAFAH confirm 2.4.
For COc1cc(C2C(C#N)=C(N)OC3=C2C(=O)CCC3)c([N+](=O)[O-])cc1OC (configuration not stated) the results were PAFAH1B2 inh 12.1, Fh CTSL1 inh -2.3, PAFAH2 FP inh 25.9, pPAFAH inh 38.2*, PP5 primary -0.1, PAFAH1B3 FP inh 26.8* and pPAFAH confirm 11.0.
O=C(OCc1c(Cl)cccc1Cl)c1cnccn1 was read as PAFAH1B2 inh 6.7, Fh CTSL1 inh 4.0, PAFAH2 FP inh 2.4, pPAFAH inh 2.9, PP5 primary -0.8 and PAFAH1B3 FP inh 2.0.
For O=C(Cc1ccc(Cl)cc1)SCc1ccccc1 the results were PAFAH1B2 inh 3.1, PAFAH2 FP inh 11.0, pPAFAH inh 2.1, PP5 primary 0.0 and PAFAH1B3 FP inh 3.6.
`COc1ccc(-n2cnc3c(N)nc(N)nc32)cc1` gave PAFAH1B2 inh 10.7, PAFAH2 FP inh 0.6 and PAFAH1B3 FP inh 6.2.
O=C(Nc1ccccc1Cl)Nc1ccccc1Cl was read as PAFAH1B2 inh -1.1, Fh CTSL1 inh 3.6, PAFAH2 FP inh 10.2, pPAFAH inh -2.6, PP5 primary -0.8 and PAFAH1B3 FP inh -1.0.
